Assay [1] is described as follows: qHTS assay to identify small molecule agonists of the RXR signaling pathway - cell viability counter screen (AID 1159529). Further: nearly all actives have a fitted effect of over 50% in size. Further: potency means the concentration at half of the fitted maximal effect. A digest of the protocol:
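Luminescence from CellTiter-Glo (30 min, RT) measured viability in the same wells as the beta-lactamase reporter readout. Cells: GeneBLAzer RXR-alpha HEK 293T, 2% charcoal-stripped FBS. Compound exposure 16 hr, 37 C.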
A general note: qHTS replaces the single test concentration by a dilution series.

The nature of assay [2]: qHTS assay to identify small molecule antagonists of the retinoid acid receptor (RAR) signaling pathway - cell viability counter screen (AID 1159551). Further: nearly all actives have a fitted effect of over 35% in size. Summed up:
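Cytotoxicity counter screen in C3RL4 cells: 6 h compound exposure with 1 uM retinol (final), viability from cellular ATP by luminescence.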

The nature of assay [3]: qHTS assay to identify small molecule antagonists of the retinoic acid receptor (RAR) signaling pathway (AID 1159552; further: nearly all actives have a fitted effect of over 50% in size). Summed up:
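Luminescence from a RARE luciferase reporter in C3RL4 cells served as read-out. Cells received compounds together with 1 uM final retinol and incubated 6 hr at 37 C before detection reagent was added for 30 min at room temperature.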

Assay [4] can be described thus: qHTS assay to identify small molecule agonists of the retinoic acid receptor (RAR) signaling pathway (AID 1159553). Further: potency means the concentration at half of the fitted maximal effect. Summed up: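 Agonist activity was scored in C3RL4 cells bearing a retinoic acid response element luciferase construct. Cells were treated with compounds for 6 hr at 37 C, and luciferase signal was measured as luminescence.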
A short description of assay [5]: qHTS assay to identify small molecule antagonists of the estrogen related receptor (ERR) signaling pathway from Tox21 library - cell viability counter screen (AID 1224834). Further: nearly all actives have a fitted effect of over 30% in size. Further: potency means the concentration at half of the fitted maximal effect. Summed up: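 Cytotoxicity of test substances is gauged in the same ERR cells used for the antagonist screen, after 17.5 h of compound treatment at 37 C, by CellTiter-Fluor fluorescence measured after 30 min.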

Assay [6] deals with Luciferin 4-monooxygenase (Photinus pyralis) (UniProt P08659). In words: qHTS assay to identify small molecule inhibitors of firefly luciferase (AID 1224835). Further: nearly all actives have a fitted effect of over 25% in size. Further: potency means the concentration at half of the fitted maximal effect. A digest of the protocol: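 Biochemical qHTS: compounds run as interplate titrations against purified firefly enzyme, with D-luciferin and ATP each at its KM concentration. Light output recorded by CCD imaging.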
Assay [7] in a line: qHTS assay to identify small molecule agonists of the constitutive androstane receptor (CAR) signaling pathway - cell viability counter screen (AID 1224836). Further: nearly all actives have a fitted effect of over 45% in size. Further: potency means the concentration at half of the fitted maximal effect. A digest of the protocol:
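Viability read-out: CellTiter-Fluor fluorescence after 23 h compound exposure at 37 C/5% CO2 in double-stable HepG2-CYP2B6-hCAR cells, with PK11195 present at 0.75 uM final; compounds tested in 15-point titration.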

Assay [8] is described as follows: qHTS assay to identify small molecule antagonists of the constitutive androstane receptor (CAR) signaling pathway - cell viability counter screen (AID 1224837). Further: nearly all actives have a fitted effect of over 45% in size. Further: potency means the concentration at half of the fitted maximal effect. A digest of the protocol:
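Multiplexed cytotoxicity read-out for the CAR antagonist screen: double-stable HepG2-CYP2B6-hCAR cells co-treated with 50 nM CITCO (final) and compound over 15 concentrations, incubated 23 hr, then assessed by CellTiter-Fluor fluorescence.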

For assay [9], the target named is Nuclear receptor subfamily 1 group I member 3 (Homo sapiens) (UniProt Q14994). Kind of assay: qHTS assay to identify small molecule antagonists of the constitutive androstane receptor (CAR) signaling pathway (AID 1224838). Further: nearly all actives have a fitted effect of over 40% in size. Further: potency means the concentration at half of the fitted maximal effect. A digest of the protocol:
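Compounds were titrated across 15 concentrations onto HepG2 cells double-stably expressing hCAR and a CYP2B6-2.2kb reporter, together with 50 nM CITCO (final). After 24 h at 37 C, luciferase activity was measured by luminescence.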

The target is the same in assay [10]. In words: qHTS assay to identify small molecule agonists of the constitutive androstane receptor (CAR) signaling pathway (AID 1224839).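 Further: HepG2 cells stably carrying human CAR and a CYP2B6 luciferase reporter; series mostly up to about 92 µM; nearly all actives have a fitted effect of over 15% in size.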 A digest of the protocol:
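Luminescence read-out (ONE-Glo, 30 min, room temperature) from double-stable HepG2-CYP2B6-hCAR cells exposed 24 h to 15-point compound series in presence of 0.75 uM PK11195 final.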

A short description of assay [11]: qHTS assay to identify small molecule antagonists of the estrogen related receptor signaling pathway with the pleiotropic PPARgamma coactivator (PGC) from Tox21 10K library - cell viability counter screen (AID 1224840; active means well fitted cell-killing curve with a large enough effect in the repeat runs, not every such curve was filed as active; further: nearly all actives have a fitted effect of over 40% in size). Summed up:
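Step one, plate 2,000 PGC/ERR cells per well; step two, incubate 6 h at 37 C/5% CO2; step three, pin-transfer compounds; step four, incubate 17.5 h; step five, add CellTiter-Fluor and read fluorescence after 30 min.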

Assay [12] can be described thus: qHTS assay to identify small molecule antagonists of the estrogen related receptor signaling pathway with the pleiotropic PPARgamma coactivator (PGC) from Tox21 10K library (AID 1224841; call rule not given here; further: actives are mostly falling curves and most rising ones were filed inactive; nearly all actives have a fitted effect of over 50% in size; further: potency means the concentration at half of the fitted maximal effect). A digest of the protocol: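 Antagonism in this quantitative HTS is taken from loss of luciferase signal in PGC/ERR cells. Cells (2,000/well) are treated with compounds in DMSO after a 6 h settling period and read by One-Glo luminescence after 18 h.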

Each structure is given as a SMILES string. Results filed as inconclusive are left out. Unmarked numbers belong to inactive results. The source made the active and inactive calls. Unless noted, the call rests on the fitted dose curve; in most records, active means well fitted curve in the direction sought with a large enough effect in the repeat runs; inconclusive means weak or mixed curves; inactive means no such curve, though single readings can be large; an effect the other way counts as inactive or inconclusive.

Chain of Luciferin 4-monooxygenase (Photinus pyralis) (P08659 whole entry, looked up): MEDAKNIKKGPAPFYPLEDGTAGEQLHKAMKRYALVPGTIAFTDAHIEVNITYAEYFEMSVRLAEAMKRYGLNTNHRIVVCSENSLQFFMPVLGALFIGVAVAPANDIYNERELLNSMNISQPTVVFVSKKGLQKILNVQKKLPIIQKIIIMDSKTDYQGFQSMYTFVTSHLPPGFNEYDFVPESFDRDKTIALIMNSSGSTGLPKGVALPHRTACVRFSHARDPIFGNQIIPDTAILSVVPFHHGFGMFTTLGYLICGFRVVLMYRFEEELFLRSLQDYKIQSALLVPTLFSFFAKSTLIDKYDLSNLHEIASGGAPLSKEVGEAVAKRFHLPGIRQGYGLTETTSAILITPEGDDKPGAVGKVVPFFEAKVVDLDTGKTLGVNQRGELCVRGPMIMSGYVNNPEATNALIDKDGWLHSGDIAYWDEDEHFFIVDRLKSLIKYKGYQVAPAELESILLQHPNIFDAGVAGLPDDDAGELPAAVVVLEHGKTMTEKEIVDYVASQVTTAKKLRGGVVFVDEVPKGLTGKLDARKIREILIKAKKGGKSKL
Chain of Nuclear receptor subfamily 1 group I member 3 (Homo sapiens) (Q14994 whole entry, looked up): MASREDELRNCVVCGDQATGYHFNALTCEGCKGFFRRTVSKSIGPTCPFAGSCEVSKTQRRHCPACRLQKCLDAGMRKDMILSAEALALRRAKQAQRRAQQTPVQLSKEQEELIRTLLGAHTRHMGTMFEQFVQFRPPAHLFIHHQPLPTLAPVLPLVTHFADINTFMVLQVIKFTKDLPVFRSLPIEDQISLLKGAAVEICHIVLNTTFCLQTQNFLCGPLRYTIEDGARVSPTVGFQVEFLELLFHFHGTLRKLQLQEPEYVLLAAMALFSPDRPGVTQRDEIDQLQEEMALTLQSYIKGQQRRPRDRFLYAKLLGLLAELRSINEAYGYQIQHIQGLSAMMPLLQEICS

`CC(C)Cc1nccs1`: the Potency result in [1], in assay [4], in assay [5], in assay [6], in assay [7] and in assay [8] was “inactive” in each case. In addition, the Potency result in assay [9], in assay [10] and in assay [11] was “inactive” in each case. Also, the compound was called inactive in assay [2] and in assay [3].
Turning to `C=CCCC`, the Potency entry in assay [1], in assay [4], in [5], in assay [6], in assay [7] and in assay [8] was “inactive” in each case. Further, the Potency result in assay [9], in assay [10] and in assay [11] was “inactive” throughout. The outcome in assay [2] and in [3] was inactive.
As for `Oc1ccc(Oc2ccccc2)cc1`, the Potency result in [1], in assay [4], in [5], in [6], in [7] and in assay [8] was “inactive” in each case. Moreover, the Potency result in assay [9] and in assay [11] was “inactive” throughout. In addition, the compound was called inactive in [2] and in assay [3].
In the case of `O=C(O)c1cccc(C(=O)O)c1C(=O)O`, the Potency in assay [1] was 24.8 µM (active). The compound was classed as inactive in [2] and in [3]. For the same compound, the Potency result in assay [4], in [5], in assay [6], in assay [7], in assay [8] and in [10] was “inactive” throughout. The Potency result in [11] was “inactive”.
With `Cc1c(-c2cccnc2)c2ccccc2n1CCCCC(=O)O`, the Potency result in [1], in assay [5], in assay [7], in assay [8], in assay [9] and in [12] was “inactive” in each case. For the same compound, the compound was classed as inactive in assay [2] and in [3]. Besides, the Potency in [4] was 43.3 µM (active); in assay [6], 39.9 µM (active).
As for `O=C(O)c1ccc(O)c(O)c1`, the Potency result in [1], in [4], in [5], in assay [6], in assay [7] and in assay [8] was “inactive” each time. The Potency result in assay [9], in assay [10] and in assay [11] was “inactive” in each case. Further, the result in assay [2] and in [3] was inactive.
Turning to `O=C(c1ccc(Cl)cc1)c1ccc(Cl)cc1`, the Potency result in [1], in assay [4], in [5], in assay [6], in assay [7] and in assay [8] was “inactive” in each case. Also, the Potency entry in assay [9] and in [11] was “inactive” each time. The call in assay [2] and in assay [3] was inactive.
As to `CC(C)=CCC/C(C)=C/C=N/O`, the Potency result in assay [1], in assay [4], in [5], in assay [6], in assay [7] and in [8] was “inactive” in each case. For the same compound, the Potency result in assay [9], in assay [10] and in assay [11] was “inactive” throughout. The outcome in [2] and in [3] was inactive.
Take `CC(C)C[C@H](NC(=O)[C@H](Cc1ccccc1)NC(=O)c1cnccn1)B(O)O`: the Potency entry in assay [1], in assay [6] and in assay [10] was “inactive” throughout. The outcome in assay [2] and in assay [3] was inactive. The Potency is 0.0094 µM (active) in [4]; 0.0841 µM (active) in [5]; 0.298 µM (active) in [7]; 0.266 µM (active) in [8]; 0.0376 µM (active) in [9]; 0.0188 µM (active) in assay [12].
With `O=C(O)c1ccccc1[N+](=O)[O-]`, the Potency entry in [1], in assay [4], in assay [5], in assay [6], in assay [7] and in [8] was “inactive” in each case. In addition, the Potency entry in [11] was “inactive”. The call in [2] and in assay [3] was inactive.
In the case of `Cc1c(Cl)cccc1Nc1ccccc1C(=O)O`, the Potency entry in assay [1], in [4], in [5], in assay [6], in [7] and in assay [8] was “inactive” in each case. Also, the Potency result in assay [9], in assay [10] and in assay [11] was “inactive” in each case. Besides, the compound was called inactive in assay [2] and in assay [3].
`O=C(O)c1cc(C(=O)O)cc([N+](=O)[O-])c1`: the Potency entry in assay [1], in assay [4], in [5], in assay [6], in assay [7] and in [8] was “inactive” throughout. Moreover, the Potency entry in assay [10] was “inactive”. Moreover, the outcome in [2] and in assay [3] was inactive.

These data come from PubChem BioAssay (Tox21).
